Assay results from PubChem BioAssay (NCATS).
Results filed as inconclusive are left out. Where a call stands in place of a potency, no number is given. A number with no mark means an inactive call. The source made the active and inactive calls. The call rests on the fitted dose curve; in most records, active means well fitted cell-killing curve with a large enough effect; inconclusive means small, poorly fitted or top-dose-only effect, or effect the other way; inactive means flat fitted curve, though single readings scatter.

Experiments:
Assay in all cases: Primary qHTS to identify gynecologic anti-cancer compounds using libraries of approved drugs and bioactive compounds (AID 1345084); further: nearly all actives have a fitted effect of over 55% in size
[1] = tested on: C33A; conditions: Gynecologic cancer cell panel viability, ATPlite luminescence, 48 h; series mostly up to 57.5 µM
Summary of the method: (§1)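 ATP-based viability (ATPlite), 1,000 cells/well, 16 h pre-incubation, 48 h compound at 37 C, 5% CO2, 15 min RT before read.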

[2] = tested on: CAOV3; conditions: Gynecologic cancer cell panel viability, ATPlite luminescence, 48 h; series mostly up to 57.5 µM
Summary of the method: as §1

[3] = tested on: CASKI; conditions: Gynecologic cancer cell panel viability, ATPlite luminescence, 48 h; series mostly up to 57.5 µM
Summary of the method: as §1

[4] = tested on: Es-2; conditions: Gynecologic cancer cell panel viability, ATPlite luminescence, 48 h; series mostly up to 57.5 µM
Summary of the method: as §1

[5] = tested on: HeLa; conditions: Gynecologic cancer cell panel viability, ATPlite luminescence, 48 h; series mostly up to 57.5 µM
Summary of the method: as §1

[6] = tested on: Hek293T; conditions: Gynecologic cancer cell panel viability, ATPlite luminescence, 48 h, control line for the selectivity index; series mostly up to 57.5 µM
Summary of the method: as §1

[7] = tested on: JEG-3; conditions: Gynecologic cancer cell panel viability, ATPlite luminescence, 48 h; series mostly up to 57.5 µM
Summary of the method: as §1

[8] = tested on: OV90; conditions: Gynecologic cancer cell panel viability, ATPlite luminescence, 48 h; series mostly up to 57.5 µM
Summary of the method: as §1

[9] = tested on: PA-1; conditions: Gynecologic cancer cell panel viability, ATPlite luminescence, 48 h; series mostly up to 57.5 µM
Summary of the method: as §1

[10] = tested on: SKOV3; conditions: Gynecologic cancer cell panel viability, ATPlite luminescence, 48 h; series mostly up to 57.5 µM
Summary of the method: as §1
Potency means the concentration at half of the fitted maximal effect.

| Compound | Potency [1] | Potency [2] | Potency [3] | Potency [4] | Potency [5] | Potency [6] | Potency [7] | Potency [8] | Potency [9] | Potency [10] |
| --- | --- | --- | --- | --- | --- | --- | --- | --- | --- | --- |
| COC(=O)N1CCN(C(=O)Cc2ccc(Cl)c(Cl)c2)[C@@H](CN2CCCC2)C1 | inactive | inactive | inactive | inactive | inactive | inactive | inactive | inactive | inactive | inactive |
| OC1(c2ccc(Cl)cc2)c2ccccc2C2=NCCN21 (centres undefined) | inactive |  | inactive | inactive | inactive | inactive | inactive | inactive | inactive | inactive |
| N#CC(OC1OC(COC2OC(CO)C(O)C(O)C2O)C(O)C(O)C1O)c1ccccc1 (centres undefined) | inactive | inactive | inactive | inactive |  | inactive | inactive | inactive | inactive | inactive |
| CC[C@H]1CN2CC[C@H]1C[C@@H]2[C@@H](O)c1ccnc2ccc(OC)cc12 | inactive | inactive | inactive | inactive | inactive | inactive | inactive | inactive |  | inactive |
| OCCCCC#Cc1cncc(OC[C@@H]2CCN2)c1 | inactive | inactive | inactive | inactive | inactive | inactive | inactive | inactive | inactive | inactive |
| COC(=O)[C@@]12C(=O)C(C)C(=O)[C@]1(C)C(C)=C[C@H]1[C@]3(C=O)CC[C@H](OC(C)=O)C(C)(C)[C@H]3CC[C@@]12C (some centres undefined) | inactive |  | inactive | inactive | inactive | inactive | inactive | inactive | inactive | inactive |
| CN1C(=O)c2ccccc2NC(=O)[C@]12O[C@@H]2c1ccccc1 | inactive | inactive | inactive | inactive | inactive | inactive | inactive | inactive |  | inactive |
| C[C@]12CC[C@H]3[C@@H]([C@H](O)CC4=CC(=O)CC[C@@]43C)[C@@H]1CC[C@@H]2O | inactive | inactive | inactive | inactive | inactive | inactive | inactive | inactive | inactive | inactive |
| O=C(N1CCOCC1)N1CCN(c2ccc(Cl)cc2)CC1 | inactive | inactive | inactive | inactive | inactive | inactive | inactive | inactive | inactive | inactive |
| CC(C)C1(OO)C=C2C(=O)CC3C(C)(C(=O)O)CCCC3(C)C2CC1 (centres undefined) | inactive | inactive | inactive | inactive | inactive | inactive | inactive | inactive | inactive | inactive |
| CCCSP(=O)(OCC)SCCC | inactive | inactive | inactive | inactive | inactive | inactive |  | inactive | inactive | inactive |
| COC1C(O)C(C)OC(OC2C(CO)O[C@@H](O[C@@H]3CC4CCC5C(CC[C@]6(C)[C@@H](C7=CC(=O)OC7)CC[C@]56O)[C@@]4(C)[C@H](O)C3)C(O)C2O)C1O (some centres undefined) | 0.794 µM (active) | 2.82 µM (active) | 2.51 µM (active) | 2.82 µM (active) | 2.82 µM (active) | 2.82 µM (active) |  | 4.47 µM (active) | 2.82 µM (active) | 2.82 µM (active) |
| COC1CC(=O)C23C(=O)NC(CC(C)C)C2C(C)=C(C)C(OO)C3/C=C(\C)CCC(O)C1O (centres undefined) | inactive |  | inactive | inactive | inactive | inactive | inactive | inactive | inactive | inactive |
| CN1C(=O)N(c2ccc(C#N)c(C(F)(F)F)c2)C(=O)[C@]1(CO)c1ccccc1 | inactive | inactive | inactive |  | inactive | inactive | inactive | inactive | inactive | inactive |
| COC(=O)C1(C)CCC(=O)C2(C)c3c(O)cc(C(C)C)cc3C(O)C(OC(C)=O)C12 (centres undefined) | inactive | inactive | inactive | inactive | inactive | inactive | inactive | inactive | inactive | inactive |
| Clc1ccc(OCC2=NCCN2)cc1Cl | inactive |  | inactive | inactive | inactive | inactive | inactive | inactive | inactive | inactive |
| CN1CCCC1CCOC(c1cc2nccc(C(=O)O)c2[nH]1)c1ccccc1Cl (centres undefined) | inactive |  | inactive | inactive | inactive | inactive | inactive | inactive | inactive | inactive |
| C=C1[C@@H]2CC[C@@]3(C)[C@H](c4ccoc4)OC(=O)C[C@]13O[C@H]1CC(=O)C(C)(C)[C@H](C(OC(C)=O)C(=O)OC)[C@]12C (some centres undefined) | inactive | inactive | inactive | inactive | inactive | inactive | inactive | inactive | inactive | inactive |
